Source: PubChem BioAssay (NCATS)
Several values for one entry are separate records, joined by “and”; a condition that tells them apart may be missing. Equal values may be shown once. Results filed as inconclusive are left out. Entries that show only a call come without a potency. Activity calls are given as the source filed them. Unless noted, the call rests on the fitted dose curve; in most records, active means well fitted curve in the direction sought with a large enough effect; inconclusive means small, poorly fitted or top-dose-only effect, or another doubt; inactive means no such curve, though single readings can be large; an effect the other way counts as inactive or inconclusive.

Assays:
[1] = qHTS assay for small molecule agonists of retinoid X receptor alpha signaling (AID 588544; calls by dose curve; further: potency means the concentration at half of the fitted maximal effect); conditions: HEK293T RXRa-UAS-bla, beta-lactamase reporter, 18 h; 530 nm emission
[2] = target: Retinoic acid receptor RXR-alpha (Homo sapiens) (UniProt P19793); test: as above; conditions: HEK293T RXRa-UAS-bla, beta-lactamase reporter, 18 h; series mostly up to 76.7 µM
Chain of Retinoic acid receptor RXR-alpha (Homo sapiens) (P19793 whole entry, looked up): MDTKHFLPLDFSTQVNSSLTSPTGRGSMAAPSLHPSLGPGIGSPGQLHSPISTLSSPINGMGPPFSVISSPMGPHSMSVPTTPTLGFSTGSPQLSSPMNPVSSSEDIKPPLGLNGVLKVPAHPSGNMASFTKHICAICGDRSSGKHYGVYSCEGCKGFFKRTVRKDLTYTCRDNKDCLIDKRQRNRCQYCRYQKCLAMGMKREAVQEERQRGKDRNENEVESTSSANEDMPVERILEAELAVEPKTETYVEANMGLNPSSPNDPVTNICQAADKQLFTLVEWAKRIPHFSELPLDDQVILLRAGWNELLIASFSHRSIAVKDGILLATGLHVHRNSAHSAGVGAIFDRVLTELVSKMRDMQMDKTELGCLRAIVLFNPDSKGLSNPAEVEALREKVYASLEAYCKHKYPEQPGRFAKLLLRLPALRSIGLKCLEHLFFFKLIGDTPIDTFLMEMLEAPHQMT

[3] = target: Thyroid hormone receptor beta (Homo sapiens) (UniProt P10828); test: qHTS assay for small molecule agonists of thyroid hormone receptor beta signaling (AID 588545; calls by dose curve); conditions: TR-UAS-bla GripTite HEK 293, beta-lactamase ratio, agonist mode, 18 h, percent of T3 response, DMSO as zero; series mostly up to 76.7 µM
Chain of Thyroid hormone receptor beta (Homo sapiens) (P10828 whole entry, looked up): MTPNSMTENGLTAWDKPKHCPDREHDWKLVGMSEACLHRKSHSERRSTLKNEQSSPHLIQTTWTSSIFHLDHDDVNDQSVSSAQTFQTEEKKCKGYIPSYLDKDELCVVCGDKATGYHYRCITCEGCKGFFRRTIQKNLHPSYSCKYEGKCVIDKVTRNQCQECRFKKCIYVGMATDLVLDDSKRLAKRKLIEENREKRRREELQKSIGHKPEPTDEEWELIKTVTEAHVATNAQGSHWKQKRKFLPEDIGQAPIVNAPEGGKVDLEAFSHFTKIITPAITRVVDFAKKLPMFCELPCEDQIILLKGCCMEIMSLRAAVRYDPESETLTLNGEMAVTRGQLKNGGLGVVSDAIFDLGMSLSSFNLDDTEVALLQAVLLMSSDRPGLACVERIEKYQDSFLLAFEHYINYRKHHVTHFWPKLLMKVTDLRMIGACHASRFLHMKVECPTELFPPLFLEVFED
Outline: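 Cells (2500/well) were seeded, incubated 4 hrs at 37 C, dosed with a compound series, incubated 18 hrs, loaded with CCF4 dye for 2 hrs at RT, then read for fluorescence. Data were scaled between DMSO (0%) and 10 nM T3 (100%).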

[4] = qHTS assay for small molecule antagonists of retinoid X receptor alpha signaling (AID 588546; active means well fitted inhibition curve with a large enough effect in the signal ratio, with a control signal flat, not every such curve was filed as active; the % refers to the signal ratio;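 further: cells stimulated with 9-cis-retinoic acid as agonist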); conditions: HEK293T RXRa-UAS-bla, beta-lactamase ratio, antagonist mode; measured here: W530 green channel, cytotoxicity proxy
Outline: (§1)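 Beta-lactamase reporter inhibition, read as CCF4 fluorescence ratio (ex 405, em 460/530 nm) after 2 h at RT. HEK293T UAS-bla cells, 2500/well, were stimulated with 9-cis-RA at 500 or 100 nM final alongside test compound for 18 h at 37 C.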

[5] = target: Retinoic acid receptor RXR-alpha (Homo sapiens) (UniProt P19793); test: as above; conditions: HEK293T RXRa-UAS-bla, beta-lactamase ratio, antagonist mode
Outline: as §1

[6] = target: Thyroid hormone receptor beta (Homo sapiens) (UniProt P10828); test: qHTS assay for small molecule antagonists of thyroid hormone receptor beta signaling (AID 588547; active means well fitted inhibition curve with a large enough effect in the signal ratio, with a control signal flat, not every such curve was filed as active; the % refers to the signal ratio;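 further: cells stimulated with 0.4 nM T3 agonist during compound exposure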); conditions: TR-UAS-bla HEK293, beta-lactamase ratio, antagonist mode, 18 h
Outline: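 TR-UAS-bla GripTite HEK293 cells in 2% charcoal/dextran FBS medium were preincubated 4 h at 37 C, given compound (0.59 nM to 92 uM) plus 0.4 nM T3 (final) for 18 h, then CCF4 for 2 h at RT; Hill fit gave IC50.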

[7] = target: Voltage-gated inwardly rectifying potassium channel KCNH2 (Homo sapiens) (UniProt Q12809); test: qHTS Assay for Small Molecule Inhibitors of the Human hERG Channel Activity (AID 588834); conditions: U2OS BacMam hERG, FluxOR thallium flux fluorescence; series mostly up to 46.1 µM;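 further: top concentration of the series differs between compounds; lower thallium flux fluorescence means stronger hERG block; nearly all actives have a fitted effect of over 50% in size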
Chain of Voltage-gated inwardly rectifying potassium channel KCNH2 (Homo sapiens) (Q12809 whole entry, looked up): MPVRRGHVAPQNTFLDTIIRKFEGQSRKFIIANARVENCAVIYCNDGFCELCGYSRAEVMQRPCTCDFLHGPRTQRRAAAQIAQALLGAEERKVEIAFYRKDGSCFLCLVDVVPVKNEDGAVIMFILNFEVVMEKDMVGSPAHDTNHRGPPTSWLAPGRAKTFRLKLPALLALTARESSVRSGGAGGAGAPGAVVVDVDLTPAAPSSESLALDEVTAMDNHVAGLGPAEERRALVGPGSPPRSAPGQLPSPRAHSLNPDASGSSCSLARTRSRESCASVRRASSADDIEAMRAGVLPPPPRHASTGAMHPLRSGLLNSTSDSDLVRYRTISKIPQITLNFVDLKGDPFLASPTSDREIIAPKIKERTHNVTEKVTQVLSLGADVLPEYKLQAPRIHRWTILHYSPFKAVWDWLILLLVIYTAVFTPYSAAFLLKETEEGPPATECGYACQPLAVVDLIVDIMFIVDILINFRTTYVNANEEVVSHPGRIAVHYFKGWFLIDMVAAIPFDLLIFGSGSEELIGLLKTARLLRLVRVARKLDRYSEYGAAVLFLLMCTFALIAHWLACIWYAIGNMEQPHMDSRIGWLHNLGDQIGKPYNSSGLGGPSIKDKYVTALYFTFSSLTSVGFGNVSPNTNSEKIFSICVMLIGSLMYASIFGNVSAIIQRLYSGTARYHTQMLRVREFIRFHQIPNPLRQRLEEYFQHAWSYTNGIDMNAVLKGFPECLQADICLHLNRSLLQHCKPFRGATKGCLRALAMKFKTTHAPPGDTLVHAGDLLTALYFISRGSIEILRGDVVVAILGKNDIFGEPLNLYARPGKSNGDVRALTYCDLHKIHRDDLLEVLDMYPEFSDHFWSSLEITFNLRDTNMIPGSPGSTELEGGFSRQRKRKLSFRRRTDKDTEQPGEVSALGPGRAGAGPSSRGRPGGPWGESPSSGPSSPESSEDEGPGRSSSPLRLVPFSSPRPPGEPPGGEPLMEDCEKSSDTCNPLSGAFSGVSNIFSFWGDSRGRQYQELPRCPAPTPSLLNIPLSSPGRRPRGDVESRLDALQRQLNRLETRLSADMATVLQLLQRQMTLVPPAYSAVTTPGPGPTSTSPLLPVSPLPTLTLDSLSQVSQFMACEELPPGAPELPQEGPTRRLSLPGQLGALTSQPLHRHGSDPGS
Outline: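 hERG block measured as reduced thallium-dye (FluxOR) fluorescence after stimulation buffer addition, read over 2 min. Cells were hERG-BacMam-transduced U2OS exposed to compound ~10 min […]; concentration-response fitted with Hill equation for AC50.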

[8] = target: Luciferin 4-monooxygenase (Photinus pyralis) (UniProt P08659); test: Biochemical firefly luciferase enzyme assay for NPC (AID 624030);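 further: purified P. pyralis luciferase at 10 nM with luciferin and ATP substrate; nearly all actives have a fitted effect of over 70% in size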; conditions: purified P. pyralis luciferase, luminescence, 5 min; series mostly up to 58.6 µM
Chain of Luciferin 4-monooxygenase (Photinus pyralis) (P08659 whole entry, looked up): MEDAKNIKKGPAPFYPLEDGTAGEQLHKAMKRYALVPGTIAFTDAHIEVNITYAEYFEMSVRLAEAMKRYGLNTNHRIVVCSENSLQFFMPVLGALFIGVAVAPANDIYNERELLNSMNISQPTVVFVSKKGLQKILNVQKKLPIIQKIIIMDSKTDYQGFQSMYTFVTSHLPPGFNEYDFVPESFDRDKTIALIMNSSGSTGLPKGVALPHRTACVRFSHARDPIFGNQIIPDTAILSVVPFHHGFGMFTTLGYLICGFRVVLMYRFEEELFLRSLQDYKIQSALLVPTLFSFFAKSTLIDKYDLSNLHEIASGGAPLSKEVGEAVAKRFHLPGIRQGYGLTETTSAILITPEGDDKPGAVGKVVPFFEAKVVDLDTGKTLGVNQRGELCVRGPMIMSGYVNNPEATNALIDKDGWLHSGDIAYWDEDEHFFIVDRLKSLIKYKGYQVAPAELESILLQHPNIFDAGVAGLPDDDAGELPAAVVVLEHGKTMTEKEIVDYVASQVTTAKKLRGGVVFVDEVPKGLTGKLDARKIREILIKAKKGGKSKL
Outline: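 Counter-screen for direct inhibition of the luciferase enzyme by approved-drug library compounds, run at 10 nM enzyme in 50 mM Tris acetate (final). Luminescence was read within 5 min of enzyme-buffer addition and normalized to PTC124 versus DMSO (0%).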

[9] = S16 Schwann cell viability assay (CellTiter-Glo assay) (AID 624031); conditions: S16 rat Schwann cells viability, 24 h; series mostly up to 57.5 µM; further: nearly all actives have a fitted effect of over 70% in size; further: potency means the concentration at half of the fitted maximal effect
Outline: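 Counter-screen for cytotoxicity: parental S16 rat Schwann cells lacking the PMP22 reporters, treated 24 h with compound, viability from cellular ATP by CellTiter-Glo luminescence, normalized to DMSO (0%) and no-cell wells.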

[10] = S16 Schwann cell PMP22 intronic element firefly luciferase assay (AID 624032); conditions: S16 rat Schwann cells, PMP22 element FLuc, 24 h; series mostly up to 57.5 µM; further: nearly all actives have a fitted effect of over 30% in size
Outline: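 Rat S16 Schwann cells stably carrying a PMP22 intronic element-driven Fluc reporter were seeded overnight, then exposed to compounds for 24 h at 37 °C. Luminescence was normalized to PTC124 (positive control) and DMSO (0% activity).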

[11] = S16 Schwann cell PMP22 intronic element beta-lactamase assay (AID 624044; calls by dose curve; further: nearly all actives have a fitted effect of over 15% in size); conditions: S16 rat Schwann cells, PMP22 element beta-lactamase FRET, 24 h; series mostly up to 38.3 µM
Outline: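 Beta-lactamase reporter under a PMP22 intronic regulatory element in stable S16 rat Schwann cells; 24 h compound exposure. 460 nm blue signal normalized between DMSO (0%) and potassium clavulanate, with 535 nm FRET tracking viability; curves classed by r2 and response.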

[12] = qHTS assay for small molecule agonists of the antioxidant response element (ARE) signaling pathway (AID 651741; active means well fitted activation curve with a large enough effect in the signal ratio; the % refers to the signal ratio; further: potency means the concentration at half of the fitted maximal effect); conditions: HepG2 ARE-bla reporter, beta-lactamase FRET ratio, 16 h; series mostly up to 96 µM
Outline: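 Reporter: beta-lactamase under ARE, stably in HepG2. Exposure: 16 h, 37 C, compounds delivered in DMSO by pin tool after 5 h cell preincubation. Readout: FRET substrate fluorescence after 2 h at RT.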

[13] = qHTS assay for small molecule activators of the p53 signaling pathway (AID 651743; active means well fitted activation curve with a large enough effect in the signal ratio, not every such curve was filed as active; the % refers to the signal ratio; further: potency means the concentration at half of the fitted maximal effect); conditions: HCT-116 p53RE-bla, beta-lactamase FRET ratio, 16 h; activation: stronger effect = higher value
Outline: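 Agonist-mode quantitative HTS in HCT-116 cells carrying a p53-response-element beta-lactamase reporter; 16 h compound treatment at 37 C, then FRET substrate loading for 2 h at room temperature and fluorescence read.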

[14] = qHTS assay for small molecule activators of the nuclear factor-kappa B (NF-kB) signaling pathway (AID 651749; active means well fitted activation curve with a large enough effect in the signal ratio; the % refers to the signal ratio); conditions: NF-kB-bla ME-180 cells, beta-lactamase FRET ratio, 16 h; stronger effect = higher value
Outline: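 Human ME-180 cervical cells with an NF-kB-bla construct; compounds added via 23 nL pin transfer, DMSO as vehicle; incubation 16 hr. Reporter activity measured by FRET disruption.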

[15] = qHTS assay for small molecule disruptors of the mitochondrial membrane potential - 5 hr assay (AID 651755; calls by dose curve; further: nearly all actives have a fitted effect of over 40% in size; further: potency means the concentration at half of the fitted maximal effect); conditions: JC-1-type ratio dye; series mostly up to 92.2 µM
Outline: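 Seed HepG2 overnight, add compound, incubate 5 hr at 37C and 5% CO2, stain 30 min with Mito-MPS, then measure monomer (490/535 nm) and aggregate (540/590 nm) fluorescence.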

[16] = target: Glutaminase kidney isoform, mitochondrial (Homo sapiens) (UniProt O94925); test: qHTS for Inhibitors of Glutaminase (GLS): LOPAC Validation (AID 624146); conditions: glutaminase enzyme activity inhibition; series mostly up to 46.1 µM;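 further: glutamate product detected by oxidase and peroxidase coupled Amplex red fluorescence gain; nearly all actives have a fitted effect of over 60% in size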
Chain of Glutaminase kidney isoform, mitochondrial (Homo sapiens) (O94925 whole entry, looked up, canonical isoform): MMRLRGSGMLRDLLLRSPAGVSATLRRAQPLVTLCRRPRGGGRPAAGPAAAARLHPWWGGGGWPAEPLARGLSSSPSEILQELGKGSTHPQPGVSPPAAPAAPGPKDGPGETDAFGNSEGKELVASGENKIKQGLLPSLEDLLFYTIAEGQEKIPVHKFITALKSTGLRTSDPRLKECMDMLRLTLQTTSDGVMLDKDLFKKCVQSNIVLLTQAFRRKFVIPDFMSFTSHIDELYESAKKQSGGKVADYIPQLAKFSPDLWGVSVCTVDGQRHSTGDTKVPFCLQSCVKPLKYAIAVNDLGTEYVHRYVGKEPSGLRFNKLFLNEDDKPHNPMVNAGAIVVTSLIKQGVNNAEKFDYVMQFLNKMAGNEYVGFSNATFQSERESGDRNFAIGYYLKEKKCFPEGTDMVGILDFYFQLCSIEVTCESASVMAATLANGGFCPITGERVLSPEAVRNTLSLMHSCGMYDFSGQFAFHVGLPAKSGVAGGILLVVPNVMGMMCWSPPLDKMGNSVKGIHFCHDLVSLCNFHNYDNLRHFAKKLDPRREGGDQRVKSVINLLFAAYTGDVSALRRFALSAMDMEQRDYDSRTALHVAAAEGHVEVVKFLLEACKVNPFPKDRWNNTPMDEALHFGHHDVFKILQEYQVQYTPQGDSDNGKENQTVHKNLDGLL
Outline: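 Coupled fluorescence readout: glutamate oxidase/HRP/Amplex Red detect glutamate formed by hKGA from L-glutamine (1 mM solution added). Buffer 45 mM KH2PO4 pH 8.2, 0.02% Tween-20; reads at t0 and 30 min RT.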

[17] = target: Glucagon-like peptide 1 receptor (Homo sapiens) (UniProt P43220); test: qHTS of GLP-1 Receptor Agonists: LOPAC Validation (AID 624148); conditions: GLP-1R agonist cell assay; series mostly up to 46.1 µM;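 further: higher luminescence signal means agonism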
Chain of Glucagon-like peptide 1 receptor (Homo sapiens) (P43220 whole entry, looked up): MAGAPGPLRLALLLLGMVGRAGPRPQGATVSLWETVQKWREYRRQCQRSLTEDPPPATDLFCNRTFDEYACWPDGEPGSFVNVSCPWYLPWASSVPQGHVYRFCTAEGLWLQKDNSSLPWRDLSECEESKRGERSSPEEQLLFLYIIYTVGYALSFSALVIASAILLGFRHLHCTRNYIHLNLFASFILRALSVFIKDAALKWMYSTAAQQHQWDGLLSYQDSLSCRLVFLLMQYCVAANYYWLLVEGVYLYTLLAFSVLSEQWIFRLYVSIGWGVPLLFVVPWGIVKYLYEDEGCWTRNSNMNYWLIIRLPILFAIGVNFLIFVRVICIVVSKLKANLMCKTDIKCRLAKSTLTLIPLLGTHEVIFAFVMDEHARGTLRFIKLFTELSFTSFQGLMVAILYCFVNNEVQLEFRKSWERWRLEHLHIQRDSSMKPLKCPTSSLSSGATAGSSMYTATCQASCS
Outline: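 HEK293 cells stably co-expressing a cAMP-responsive luciferase reporter and a hypersensitive GLP-1R were plated 12 h at 37 °C and exposed to compounds for 4-6 hr at 37 °C, 5% CO2. Luminescence was read 12 min after adding detection reagent.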

[18] = qHTS of Nrf2 Activators: LOPAC Validation (AID 624149); conditions: Nrf2/ARE reporter cell assay; series mostly up to 46.1 µM
Outline: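 Luciferase signal from ARE activation, read with Steady-Glo after 30 min at room temperature. Compounds were pin-transferred onto AREc32_Fluc cells (1000/well, OPTI-MEM/5% FBS, seeded overnight) and left 24 hr at 37 deg C.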

[19] = HTS Assay for Allosteric Antagonists of the Human D2 Dopamine Receptor: Hit Validation in HTRF (AID 624455); conditions: Cells stably expressing D1 dopamine receptor, inhibition mode; series mostly up to 46.1 µM;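 further: stable D1 dopamine receptor cell line scored for blocking the D1 response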
Outline: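 Inhibition of the D1-mediated response was measured by HTRF. Cells used were a line stably expressing the D1 dopamine receptor.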

Row | Structure (SMILES) | max response [1] | Potency [2] | outcome [3] | max response [4] | max response [5] | activity change % (negative = inhibition) [6] | Potency [7] | Potency [8] | Potency [9] | Potency [10] | Potency [11] | Potency [12] | activation [13] | activation [14] | Potency [15] | Potency [16] | outcome [17] | Potency [18] | Potency [19] | Potency [13]
1 | O=[N+]([O-])c1ccccc1 | -10.6% and -11.5% | inactive | inactive | -18.4% | -0.8% (inactive) | -11.4% (inactive) | inactive | inactive | inactive | inactive | inactive | inactive | 2.6% (inactive) and -2.69% (inactive) | -0.285% (inactive) and -0.296% (inactive) | inactive | – | – | – | – | –
2 | O=c1[nH]c(=O)n(Cl)c(=O)n1Cl | -3.39% | inactive | inactive | – | – | 1.99% (inactive) | – | inactive | inactive | inactive | inactive | inactive | – | – | – | – | – | – | – | –
3 | N#CN | 4.27% | inactive | inactive | -6.13% | -9.07% (inactive) | – | inactive | inactive | inactive | inactive | inactive | inactive | – | 0.422% (inactive) | – | – | – | – | – | –
4 | Oc1cc(Cl)c(Cl)cc1Cl | -8.67% | inactive | inactive | -1.91% and -9.59% | -11.3% (inactive) and 1.52% (inactive) | 5.32% (inactive) and 6.79% (inactive) | inactive | inactive | – | inactive | inactive | 42.2 µM (active) | – | 1.51% (inactive) and -0.218% (inactive) | 47.3 µM (active) | – | – | – | – | –
5 | O=C1C=CC(=O)C=C1 | -3.86% | inactive | inactive | 4.26% | -9.47% (inactive) | -10.9% (inactive) | inactive | – | – | – | – | 47.3 µM (active) | – | -1.25% (inactive) | inactive | inactive | inactive | inactive | inactive | –
6 | ClC=C(Cl)Cl | -19% | inactive | inactive | -0.484% and -8.25% | 5.36% (inactive) and -18.5% (inactive) | -2.56% (inactive) | inactive | inactive | inactive | inactive | – | inactive | -0.563% (inactive) and 7.22% (inactive) | -0.987% (inactive) and 0.875% (inactive) | inactive | – | – | – | – | –
7 | C[C@H]1CCC[C@H](O)CCCCCc2cc(O)cc(O)c2C(=O)O1 | 13% | inactive | – | 7.61% | -34.3% (inactive) | – | inactive | inactive | inactive | – | inactive | – | -0.975% (inactive) | -0.26% (inactive) | 37.6 µM (active) | – | – | – | – | –
8 | C[C@]12CCC(=O)C[C@@H]1CC[C@@H]1[C@@H]2CC[C@]2(C)[C@@H](O)CC[C@@H]12 | 21% | 7.94 µM (active) | inactive | 16.7% | -6.47% (inactive) | 2.39% (inactive) | inactive | inactive | inactive | – | inactive | 24.3 µM (active) | -3.4% (inactive) and -1.57% (inactive) | 1.2% (inactive) and 0.597% (inactive) | – | – | – | – | – | –
9 | CCCSP(=O)(OCC)SCCC | -4.11% | inactive | inactive | -12.4% | -0.503% (inactive) | 4.95% (inactive) | – | inactive | – | – | – | – | – | – | – | – | – | – | – | –
10 | CCCCCCCCOC(=O)c1ccccc1C(=O)OCCCCCCCC | -12.6% and -10.6% | inactive | inactive | -8.04% and -12.9% | 24.3% (inactive) and -9.86% (inactive) | 0.822% (inactive) | inactive | inactive | inactive | inactive | inactive | inactive | 1.9% (inactive) and -2.06% (inactive) | -1.07% (inactive) and -0.62% (inactive) | inactive | – | – | – | – | –
11 | [O]=[Cr](=[O])([OH])[O][Cr](=[O])(=[O])[OH] | – | – | inactive | 7.42% and 14.4% | -10.4% (inactive) and -3.4% (inactive) | -20.9% (inactive) | inactive | inactive | 4.05 µM (active) and 2.87 µM (active) | – | inactive | 7.5 µM (active) | – | 1.49% (inactive) and -0.838% (inactive) and 3.86% (inactive) | inactive | – | – | – | – | 22.4 µM (active) and 15.8 µM (active) and 7.94 µM (active)
12 | CCOP(=O)(OCC)O/C(=C/Cl)c1ccc(Cl)cc1Cl | 10.8% | inactive | inactive | 4.06% and 8.46% | -33.2% (inactive) and -25.5% (inactive) | -5.99% (inactive) | inactive | inactive | inactive | inactive | – | 30.6 µM (active) | -2.13% (inactive) and -0.49% (inactive) | -2.44% (inactive) and -1.58% (inactive) | – | – | – | – | – | –
13 | ClC1C(Cl)C(Cl)C(Cl)C(Cl)C1Cl (configuration not stated) | -3.03% [middle of 4 runs] | inactive | inactive | -10.8% [middle of 4 runs] | -6.12% (inactive) [middle of 4 runs] | 0.744% (inactive) [middle of 4 runs] | inactive | inactive | inactive | inactive | inactive | inactive | -1.74% (inactive) [middle of 4 runs] | -1.15% (inactive) [middle of 4 runs] | – | – | – | – | – | –
